Results on 36 molecules are retold here after ChEMBL document CHEMBL3433997, “St. Jude Leishmania screening dataset” (2016).

Holding throughout (format): functional
In test [1] the target is Solute carrier family 2, facilitated glucose transporter member 1 (Homo sapiens) (UniProt P11166). The test can be described thus: ST_JUDE_LEISH: Cytotoxicity at 2uM final concentration against transgenic Leishmania Mexicana promastigotes LmGLUT1 that are glucose transport deficient and complemented with the human glucose transporter GLUT1. Activity is measured by DNA content using SYBR green in vitro.

Test [2] has as its target Hexose transporter 1 (Plasmodium falciparum) (UniProt O97467). Kind of test: ST_JUDE_LEISH: Cytotoxicity at 2uM final concentration against transgenic Leishmania Mexicana promastigotes LmPfHT that are glucose transport deficient and complemented with the Plasmodium falciparum hexose transporter. Activity is measured by DNA content using SYBR green in vitro.
For test [3], the target named is Glucose transporter (Leishmania mexicana) (UniProt O61059). The test can be described thus: ST_JUDE_LEISH: Cytotoxicity at 2uM final concentration against transgenic Leishmania Mexicana promastigotes LmGT2 that are glucose transport deficient and complemented with the L. Mexicana glucose transporter 2. Activity is measured by DNA content using SYBR green in vitro.

The structures appear in SMILES notation.

Sequence of Solute carrier family 2, facilitated glucose transporter member 1 (Homo sapiens) (P11166 whole entry): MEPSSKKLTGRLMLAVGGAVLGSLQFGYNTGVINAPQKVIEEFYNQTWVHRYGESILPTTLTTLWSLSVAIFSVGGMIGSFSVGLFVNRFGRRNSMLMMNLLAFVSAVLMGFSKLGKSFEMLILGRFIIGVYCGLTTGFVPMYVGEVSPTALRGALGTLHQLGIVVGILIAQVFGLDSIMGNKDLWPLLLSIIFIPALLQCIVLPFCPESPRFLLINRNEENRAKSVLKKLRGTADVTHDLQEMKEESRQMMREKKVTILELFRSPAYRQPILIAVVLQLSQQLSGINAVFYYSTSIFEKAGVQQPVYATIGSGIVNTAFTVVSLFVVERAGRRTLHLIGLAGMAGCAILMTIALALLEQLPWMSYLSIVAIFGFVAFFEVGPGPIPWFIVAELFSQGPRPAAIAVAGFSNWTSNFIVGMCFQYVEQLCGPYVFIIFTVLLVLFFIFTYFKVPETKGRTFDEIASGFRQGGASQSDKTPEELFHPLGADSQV

Consider `CCOC(=O)c1ccc(NC(=O)Nc2cccc(-c3ccc(-c4nc5cccc(C)c5[nH]4)s3)c2)cc1`, for which the figures for the inhibition in test [1], in test [2] and in test [3] were -0.56%, 0.81% and 2.18%, respectively.

With `CC(C)(C)OC(=O)Nc1cccc(-c2csc(NC(=N)N)n2)c1`, the results for the inhibition in test [1], in test [2] and in test [3] were 0.85%, 0.42% and -0.52%, respectively.

Take `CCOC(=O)c1cccc(NC(=O)Nc2cccc(-c3ncc(OCCCN)c4c3nc(-c3nonc3N)n4CC)c2)c1`: the inhibition in test [1] turned out to be 2.41%; in test [2] it was 3.25%; in test [3], 3.37%.

Take `CN(CCCCCNC(=O)/C=C/c1ccc(Cl)c(Cl)c1)CCCCc1c[nH]c2ccccc12`: the inhibition in test [1] worked out at 0.57%; in test [2], 0.62%; in test [3], 1.11%.

With `COC(=O)c1cc(OC)c(OC)cc1NC(=O)NC12CC3CC(CC(C3)C1)C2`, the inhibition in test [1] is 4.1%; in test [2], 2.13%; in test [3], 1.18%.

For the molecule `Cc1ccnc(NC(c2ccc(Cl)c([N+](=O)[O-])c2)c2ccc3cccnc3c2O)c1` (stereo not drawn), the inhibition in test [1] was 0.43%; in test [2], -0.87%; in test [3], -1.39%.

`CC1(C)NC(N)=NC(=N)N1OCCCOc1cc(Cl)ccc1Cl`: the inhibition in test [1] was determined as 13.6%; in test [2], 13.5%; in test [3], 13.6%.

For `O=C(C(=O)c1ccc(Nc2ccnc3cc(-c4ccccn4)ccc23)cc1)c1ccccc1`, the figures for the inhibition in test [1], in test [2] and in test [3] were -1.32%, -0.47% and -2.63%, respectively.

Take `CC(=O)c1cc(N2CCOCC2)ccc1N`: the inhibition in test [1] was 2.03%; in test [2], 1.08%; in test [3], 2.38%.

Turning to `OC1(C(F)(F)F)CC(c2ccccc2)=NN1c1nncc(-c2ccccc2)n1` (stereo not drawn), the inhibition stood at 0.8% in test [1], 0.53% in test [2] and 1.18% in test [3].

On to `COc1cccc(-c2ccc3c(-c4cccc(NC(C)=O)c4)cnc(N)c3c2)c1`, for which the inhibition in test [1] was 5.41%; in test [2] it was 4.32%; in test [3], 3.78%.

On to `O=C(c1ccccc1)N1COCC(CCN2CCC(N3CCCC3)CC2)(c2ccc(Cl)c(Cl)c2)C1` (stereo not drawn), for which the figures for the inhibition in test [1], in test [2] and in test [3] were 2.71%, -0.49% and 2.59%, respectively.

Consider `c1cc(-c2ccc(CN3CCCC3)cc2)cc(-c2nc3ccccc3[nH]2)c1`, for which the values for the inhibition in test [1], in test [2] and in test [3] were 0.44%, 1.4% and 0.98%, respectively.

In the case of `O=C(Nc1ccc(N2CCC(Nc3ccccn3)CC2)cc1)c1cnc(Cl)c(Cl)c1`, the inhibition in test [1] is 18%; in test [2], 10.4%; in test [3] it was 4.85%.

Regarding `CCC(CC)OC(=O)C(C)c1cccc(C(=O)c2ccccc2)c1` (stereo not drawn), the values for the inhibition in test [1], in test [2] and in test [3] were 2.22%, -0.21% and 1.64%, respectively.

With `CCCCCN1CCCC(CNS(=O)(=O)c2cccc(C(=O)Nc3ccc(C(F)(F)F)cc3)c2)C1` (stereo not drawn), the figures for the inhibition in test [1], in test [2] and in test [3] were 0.67%, -0.91% and -0.09%, respectively.

On to `COc1ccc(C=NNc2nc(O)cc(-c3ccccc3)n2)cc1OC`, for which the inhibition in test [1] was 1.33%; in test [2], -1.28%; in test [3], -1.28%.

Regarding `COC(=O)c1ccc(-c2ccc(-c3cccnc3)cc2C)cc1`, the values for the inhibition in test [1], in test [2] and in test [3] were 91.7%, 90.5% and 74.1%, respectively.

Turning to `O=C(Nc1ccc(F)cc1)NC1CCN(CCCCCNC(=O)C2CC2c2ccc(Cl)c(Cl)c2)CC1` (stereo not drawn), the inhibition in test [1] is 1.84%; in test [2] it was 1.54%; in test [3] it was 2.31%.

As to `CSc1cccc(NC(=O)Nc2ccc(I)c(OCCN(C)C)c2)c1`, the inhibition in test [1] stood at 4.88%; in test [2], 4.31%; in test [3] it was 3.56%.

Turning to `CN(CC(=O)Nc1ccc(F)cc1)C(=O)c1ccc(-c2ccc(F)cc2)o1`, the inhibition in test [1] came to 5.1%; in test [2], 7.16%; in test [3] it was 5.24%.

On to `COc1ccc(NC(=O)/C=C/c2ccccc2Cl)cc1OCCN1CCC(c2nc3ccccc3[nH]2)CC1`, for which the inhibition in test [1] was determined as 3.22%; in test [2], 1.68%; in test [3] it was 2.78%.

On to `Nc1cc(-c2ccc3ccccc3c2)nc2ccccc12`, for which the inhibition in test [1] turned out to be 31.2%; in test [2], 26.8%; in test [3], 13.7%.

Turning to `COc1ccc2ncc(F)c(NC(=O)C3CCC(NCc4cc5cc(F)cc(F)c5[nH]4)CC3)c2n1` (stereo not drawn), the inhibition in test [1] was determined as 68.5%; in test [2] it was 78.5%; in test [3], 82.5%.

As to `COc1ccc(Nc2ncc3c(-c4cccc(NC(=O)Cc5ccc(F)cc5)c4)c[nH]c3n2)cc1OC`, the values for the inhibition in test [1], in test [2] and in test [3] were 2.27%, 2.59% and 2.37%, respectively.

As to `COc1ccc(C2=CCN(c3ccc(Cl)c(Cl)c3)C2=O)cc1OCCN1CCCCC1`, the inhibition in test [1] was 3.36%; in test [2], 1.21%; in test [3] it was -4.01%.

`COc1ccc(-c2nc3c(NCc4ccccc4)nccc3[nH]2)c(OC)c1`: the values for the inhibition in test [1], in test [2] and in test [3] were 4.06%, 4.06% and 2.67%, respectively.

For `Brc1cccc(Nc2nccc(Nc3ccc(Oc4ccccc4)cc3)n2)c1`, the inhibition in test [1] was 6.01%; in test [2], 5.97%; in test [3], -0.46%.

Regarding `Cc1cnc(C(=O)Nc2cccc(-c3cccc(-c4nc5cccc(C)c5[nH]4)c3)c2)cn1`, the inhibition is 4.11% in test [1], 2.89% in test [2] and 0.5% in test [3].

As to `COc1ccc(-c2cccc(NC(=O)c3cccc(Cl)c3)c2)cc1CNC(C)C`, the inhibition in test [1] was 1.6%; in test [2] it was -0.57%; in test [3], 1.24%.

For `Cc1ccc(Cn2c(N3CCC(C(=O)NCc4cccs4)CC3)nc3ccccc32)cc1`, the inhibition turned out to be 1.76% in test [1], 2.67% in test [2] and 7.85% in test [3].

As to `CCCNC(=O)c1cncc(-c2ccc(CNC(CC)c3ccccc3)cc2)c1` (stereo not drawn), the inhibition in test [1] was -0.02%; in test [2], 0.28%; in test [3], -0.14%.

For `Cc1cc(=NN=Cc2cccc(Cl)c2)c2cc(F)ccc2[nH]1`, the results for the inhibition in test [1], in test [2] and in test [3] were 5.23%, 5.15% and 4.84%, respectively.

Take `Fc1ccc(CN2CCN(c3ncnc4cc(-c5ccccc5)sc34)CC2)cc1`: the inhibition in test [1] was -1.67%; in test [2], -1.81%; in test [3], -1.83%.

Regarding `N=C1SC(=Cc2cn[nH]c2-c2ccc(F)cc2)C(=O)N1c1nccs1`, the inhibition in test [1] was determined as 0.88%; in test [2], 2.1%; in test [3], 1.17%.

As to `c1cc(CN2CCCCC2)cc(-c2ccc(-c3nc4ccccc4[nH]3)cc2)c1`, the inhibition in test [1] is -0.4%; in test [2] it was 2.76%; in test [3] it was -1.06%.
